Measurements taken from PubChem BioAssay AID1159580 (chemical genetic matrix, 2015).
About 2,000 (36%) of roughly 5,500 compounds were called active. About 18% were inconclusive and are not listed. The list shows a part of the results. Unmarked numbers belong to inactive results. No stated cut-off is given here; in the data, active means normalized growth mostly below about 0.91 (no sharp cut-off); inconclusive means no clear call, values can overlap the other calls; inactive means mostly above about 0.92.

Assay: chemical genetic growth profiling, strain panel (AID 1159580);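 further: tested at 20 µM; growth read once vehicle control cultures reached saturation at 30 °C; 1 = growth at the plate median or of vehicle wells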
Details: growth OD
[1] = S. cerevisiae deletion strains, locus YDL101C, strain DUN1, stronger effect = lower value
[2] = S. cerevisiae deletion strains, locus YHR030C, strain SLT2, stronger effect = lower value
[3] = S. cerevisiae deletion strains, locus YAL013W, strain DEP1, stronger effect = lower value
[4] = S. cerevisiae deletion strains, locus YBR229C, strain ROT2, stronger effect = lower value
[5] = S. cerevisiae deletion strains, locus YCL061C, strain MRC1, stronger effect = lower value
[6] = S. cerevisiae deletion strains, locus YDR150W, strain NUM1, stronger effect = lower value
[7] = S. cerevisiae deletion strains, locus YEL061C, strain CIN8, stronger effect = lower value
[8] = S. cerevisiae deletion strains, locus YGR078C, strain PAC10, stronger effect = lower value
[9] = S. cerevisiae deletion strains, locus YHR087W, strain rtc3, stronger effect = lower value
[10] = S. cerevisiae deletion strains, locus YJL187C, strain SWE1, stronger effect = lower value
[11] = S. cerevisiae deletion strains, locus YJR043C, strain POL32, stronger effect = lower value
[12] = S. cerevisiae deletion strains, locus YJR075W, strain HOC1, stronger effect = lower value
[13] = S. cerevisiae deletion strains, locus YKL190W, strain CNB1, stronger effect = lower value
[14] = S. cerevisiae deletion strains, locus YLR039C, strain RIC1, stronger effect = lower value
[15] = S. cerevisiae deletion strains, locus YLR058C, strain SHM2 (second series), stronger effect = lower value
[16] = S. cerevisiae deletion strains, locus YLR085C, strain ARP6, stronger effect = lower value
[17] = S. cerevisiae deletion strains, locus YLR262C, strain YPT6, stronger effect = lower value
[18] = S. cerevisiae deletion strains, locus YML094W, strain GIM5, stronger effect = lower value
[19] = S. cerevisiae deletion strains, locus YMR219W, strain ESC1, stronger effect = lower value
[20] = S. cerevisiae deletion strains, locus YMR263W, strain SAP30, stronger effect = lower value
[21] = S. cerevisiae deletion strains, locus YNL153C, strain GIM3, stronger effect = lower value
[22] = S. cerevisiae deletion strains, locus YNL298W, strain CLA4 (second series), stronger effect = lower value
[23] = S. cerevisiae deletion strains, locus YNL322C, strain KRE1, stronger effect = lower value
[24] = S. cerevisiae deletion strains, locus YNR030W, strain Alg12, stronger effect = lower value
[25] = S. cerevisiae deletion strains, locus YPL055C, strain LGE1, stronger effect = lower value
[26] = S. cerevisiae deletion strains, locus YPL241C, strain CIN2, stronger effect = lower value
[27] = S. cerevisiae deletion strains, locus YPR135W, strain CTF4, stronger effect = lower value

`O=C(ON=C1CCCCC1)c1ccc([N+](=O)[O-])cc1` showed a normalized growth (S. cerevisiae deletion strains, locus YAR019C, strain CDC15, stronger effect = lower value) of 0.949, a normalized growth (S. cerevisiae deletion strains, locus YBL105C, strain PKC1, stronger effect = lower value) of 0.959 and a normalized growth (S. cerevisiae deletion strains, locus YBR135W, strain CKS1, stronger effect = lower value) of 0.947. The normalized growth (S. cerevisiae deletion strains, locus YBR136W, strain MEC1, stronger effect = lower value) was 0.956, the normalized growth (S. cerevisiae deletion strains, locus YBR160W, strain CDC28, stronger effect = lower value) was 0.959 and the normalized growth (S. cerevisiae deletion strains, locus YDL017W, strain CDC7, stronger effect = lower value) was 0.952. It also gave a normalized growth (S. cerevisiae deletion strains, locus YDL028C, strain MPS1, stronger effect = lower value) of 0.95, a normalized growth [1] of 0.954 and a normalized growth (S. cerevisiae deletion strains, locus YDL108W, strain KIN28, stronger effect = lower value) of 0.948. The normalized growth (S. cerevisiae deletion strains, locus YDL132W, strain cdc53, stronger effect = lower value) was 0.944, the normalized growth (S. cerevisiae deletion strains, locus YDL214C, strain PRR2, stronger effect = lower value) was 0.849 and the normalized growth (S. cerevisiae deletion strains, locus YDR052C, strain DBF4, stronger effect = lower value) was 0.962. It also gave a normalized growth (S. cerevisiae deletion strains, locus YDR054C, strain cdc34, stronger effect = lower value) of 0.948, a normalized growth (S. cerevisiae deletion strains, locus YDR226W, strain ADK1, stronger effect = lower value) of 0.948 and a normalized growth (S. cerevisiae deletion strains, locus YDR477W, strain SNF1, stronger effect = lower value) of 0.833. It also gave a normalized growth (S. cerevisiae deletion strains, locus YER123W, strain YCK3, stronger effect = lower value) of 0.817, a normalized growth (S. cerevisiae deletion strains, locus YER133W, strain GLC7, stronger effect = lower value) of 0.762 and a normalized growth (S. cerevisiae deletion strains, locus YFL009W, strain cdc4, stronger effect = lower value) of 0.942. The normalized growth (S. cerevisiae deletion strains, locus YFL029C, strain CAK1, stronger effect = lower value) was 0.938, the normalized growth (S. cerevisiae deletion strains, locus YFR003C, strain YPI1, stronger effect = lower value) was 0.953 and the normalized growth (S. cerevisiae deletion strains, locus YFR019W, strain FAB1, stronger effect = lower value) was 0.886. For the same compound, the normalized growth (S. cerevisiae deletion strains, locus YFR028C, strain CDC14, stronger effect = lower value) was 0.942, the normalized growth (S. cerevisiae deletion strains, locus YGR040W, strain KSS1, stronger effect = lower value) was 0.828 and the normalized growth (S. cerevisiae deletion strains, locus YGR052W, strain FMP48, stronger effect = lower value) was 0.843. The normalized growth (S. cerevisiae deletion strains, locus YGR092W, strain DBF2, stronger effect = lower value) was 0.889, the normalized growth [2] was 0.576 (active) and the normalized growth (S. cerevisiae deletion strains, locus YHR079C, strain IRE1, stronger effect = lower value) was 0.784. The normalized growth (S. cerevisiae deletion strains, locus YHR082C, strain KSP1, stronger effect = lower value) was 0.901, the normalized growth (S. cerevisiae deletion strains, locus YHR205W, strain SCH9, stronger effect = lower value) was 0.829 and the normalized growth (S. cerevisiae deletion strains, locus YIL147C, strain SLN1, stronger effect = lower value) was 0.946. It also gave a normalized growth (S. cerevisiae deletion strains, locus YJL095W, strain BCK1, stronger effect = lower value) of 0.771, a normalized growth (S. cerevisiae deletion strains, locus YJL128C, strain PBS2, stronger effect = lower value) of 0.981 and a normalized growth (S. cerevisiae deletion strains, locus YJL157C, strain FAR1, stronger effect = lower value) of 0.82. For the same compound, the normalized growth (S. cerevisiae deletion strains, locus YJR016C, strain ILV3, stronger effect = lower value) was 0.953, the normalized growth (S. cerevisiae deletion strains, locus YJR066W, strain TOR1 (second series), stronger effect = lower value) was 0.814 and the normalized growth (S. cerevisiae deletion strains, locus YJR066W, strain TOR1, stronger effect = lower value) was 0.838. The normalized growth (S. cerevisiae deletion strains, locus YKL048C, strain ELM1, stronger effect = lower value) was 0.974, the normalized growth (S. cerevisiae deletion strains, locus YKL067W, strain YNK1, stronger effect = lower value) was 0.865 and the normalized growth (S. cerevisiae deletion strains, locus YKL101W, strain HSL1, stronger effect = lower value) was 0.881. The normalized growth (S. cerevisiae deletion strains, locus YKL193C, strain SDS22, stronger effect = lower value) was 0.934, the normalized growth (S. cerevisiae deletion strains, locus YKL203C, strain TOR2, stronger effect = lower value) was 0.888 and the normalized growth (S. cerevisiae deletion strains, locus YLR113W, strain HOG1, stronger effect = lower value) was 0.69 (active). For the same compound, the normalized growth (S. cerevisiae deletion strains, locus YLR133W, strain CKI1, stronger effect = lower value) was 0.874, the normalized growth (S. cerevisiae deletion strains, locus YLR403W, strain SFP1, stronger effect = lower value) was 0.783 and the normalized growth (S. cerevisiae deletion strains, locus YML070W, strain DAK1, stronger effect = lower value) was 0.819. It also gave a normalized growth (S. cerevisiae deletion strains, locus YMR001C, strain CDC5, stronger effect = lower value) of 0.947, a normalized growth (S. cerevisiae deletion strains, locus YMR205C, strain PFK2 (second series), stronger effect = lower value) of 0.876 and a normalized growth (S. cerevisiae deletion strains, locus YMR277W, strain FCP1, stronger effect = lower value) of 0.938. It also gave a normalized growth (S. cerevisiae deletion strains, locus YNL006W, strain LST8, stronger effect = lower value) of 0.943, a normalized growth (S. cerevisiae deletion strains, locus YNL020C, strain ARK1, stronger effect = lower value) of 0.876 and a normalized growth (S. cerevisiae deletion strains, locus YNL161W, strain CBK1, stronger effect = lower value) of 0.941. For the same compound, the normalized growth (S. cerevisiae deletion strains, locus YNL183C, strain NPR1, stronger effect = lower value) was 0.916, the normalized growth (S. cerevisiae deletion strains, locus YNL207W, strain RIO2, stronger effect = lower value) was 0.944 and the normalized growth (S. cerevisiae deletion strains, locus YNL222W, strain SSU72, stronger effect = lower value) was 0.948. It also gave a normalized growth (S. cerevisiae deletion strains, locus YNL307C, strain MCK1 (second series), stronger effect = lower value) of 0.851, a normalized growth (S. cerevisiae deletion strains, locus YOL078W, strain AVO1, stronger effect = lower value) of 0.937 and a normalized growth (S. cerevisiae deletion strains, locus YOL136C, strain PFK27, stronger effect = lower value) of 0.85. It also gave a normalized growth (S. cerevisiae deletion strains, locus YOR061W, strain CKA2, stronger effect = lower value) of 0.867, a normalized growth (S. cerevisiae deletion strains, locus YOR119C, strain RIO1, stronger effect = lower value) of 0.877 and a normalized growth (S. cerevisiae deletion strains, locus YOR231W, strain MKK1, stronger effect = lower value) of 0.826. It also gave a normalized growth (S. cerevisiae deletion strains, locus YOR329C, strain SCD5, stronger effect = lower value) of 0.949, a normalized growth (S. cerevisiae deletion strains, locus YPL031C, strain PHO85, stronger effect = lower value) of 0.78 and a normalized growth (S. cerevisiae deletion strains, locus YPL153C, strain RAD53, stronger effect = lower value) of 0.794. The normalized growth (S. cerevisiae deletion strains, locus YPL204W, strain HRR25, stronger effect = lower value) was 0.784, the normalized growth (S. cerevisiae deletion strains, locus YPL209C, strain IPL1, stronger effect = lower value) was 0.952 and the normalized growth (S. cerevisiae deletion strains, locus YPL256C, strain CLN2, stronger effect = lower value) was 0.829 (active). The normalized growth (S. cerevisiae deletion strains, locus YPR025C, strain CCL1, stronger effect = lower value) was 0.948, the normalized growth (S. cerevisiae deletion strains, locus YPR106W, strain ISR1, stronger effect = lower value) was 0.969 and the normalized growth (S. cerevisiae deletion strains, locus YPR111W, strain DBF20, stronger effect = lower value) was 0.968. It also gave a normalized growth (S. cerevisiae deletion strains, strain NNK1, stronger effect = lower value) of 0.972 and a normalized growth (S. cerevisiae deletion strains, strain TSCII, stronger effect = lower value) of 0.936.

In the case of `O=[N+]([O-])c1ccc(S(=O)(=O)N2CCCCC2)cc1`, the normalized growth [3] is reported as 0.994, the normalized growth [4] is reported as 0.985 and the normalized growth [5] is reported as 0.976. For the same compound, the normalized growth [1] was 0.977, the normalized growth (S. cerevisiae deletion strains, locus YDL134C, strain PPH21, stronger effect = lower value) was 1 and the normalized growth [6] was 0.962. For the same compound, the normalized growth [7] was 0.978, the normalized growth [8] was 1 and the normalized growth (S. cerevisiae deletion strains, locus YGR229C, strain SMI1, stronger effect = lower value) was 1. It also gave a normalized growth [2] of 1, a normalized growth [9] of 0.994 and a normalized growth [10] of 0.982. It also gave a normalized growth [11] of 0.992, a normalized growth [12] of 0.985 and a normalized growth [13] of 1. For the same compound, the normalized growth [14] was 1.01, the normalized growth [15] was 0.997 and the normalized growth [16] was 0.925. The normalized growth [17] was 1.03, the normalized growth [18] was 0.999 and the normalized growth [19] was 0.989. For the same compound, the normalized growth [20] was 0.972, the normalized growth (S. cerevisiae deletion strains, locus YMR307W, strain GAS1, stronger effect = lower value) was 0.943 and the normalized growth (S. cerevisiae deletion strains, locus YNL128W, strain TEP1, stronger effect = lower value) was 1. The normalized growth [21] was 0.975, the normalized growth [22] was 0.991 and the normalized growth [23] was 0.996. The normalized growth [24] was 0.989, the normalized growth [25] was 0.976 and the normalized growth [26] was 0.991. It also gave a normalized growth [27] of 0.938.

For `O=[N+]([O-])c1ccc(OCCO)c([N+](=O)[O-])c1`, the normalized growth [3] was 1, the normalized growth [4] was 0.978 and the normalized growth [5] was 1.04. For the same compound, the normalized growth [1] was 1.01, the normalized growth [6] was 0.981 and the normalized growth [7] was 0.954. It also gave a normalized growth [8] of 1.02, a normalized growth [2] of 1.23 and a normalized growth [9] of 0.991. The normalized growth [10] was 0.991, the normalized growth [11] was 1.01 and the normalized growth [12] was 1.03. For the same compound, the normalized growth [13] was 1, the normalized growth [14] was 1.18 and the normalized growth [15] was 0.998. For the same compound, the normalized growth [16] was 1, the normalized growth [17] was 1.14 and the normalized growth [18] was 1. For the same compound, the normalized growth [19] was 0.993, the normalized growth [20] was 1.01 and the normalized growth [21] was 1.01. For the same compound, the normalized growth [22] was 0.987, the normalized growth [23] was 0.982 and the normalized growth [24] was 0.997. For the same compound, the normalized growth (S. cerevisiae deletion strains, locus YOL006C, strain TOP1, stronger effect = lower value) was 1.01, the normalized growth [25] was 0.989 and the normalized growth [26] was 0.996. It also gave a normalized growth [27] of 1.11 and a normalized growth (S. cerevisiae strains, strain wild type, stronger effect = lower value) of 0.986.

In the case of `O=[N+]([O-])c1ccc(O[C@@H]2O[C@H](CO)[C@@H](O)[C@H](O)[C@H]2F)c([N+](=O)[O-])c1`, the normalized growth (S. cerevisiae deletion strains, locus YAL040C, strain CLN3, stronger effect = lower value) is reported as 0.994, the normalized growth (S. cerevisiae deletion strains, locus YCL061C, strain MRC1 (second series), stronger effect = lower value) is reported as 0.991 and the normalized growth [6] is reported as 0.991. It also gave a normalized growth (S. cerevisiae deletion strains, locus YDR363W, strain ESC2, stronger effect = lower value) of 1.03, a normalized growth (S. cerevisiae deletion strains, locus YER002W, strain NOP16, stronger effect = lower value) of 0.969 and a normalized growth [8] of 1.01. The normalized growth (S. cerevisiae deletion strains, locus YNL175C, strain NOP13, stronger effect = lower value) was 0.986, the normalized growth (S. cerevisiae deletion strains, locus YNL197C, strain WHI3, stronger effect = lower value) was 0.995 and the normalized growth (S. cerevisiae deletion strains, locus YNL224C, strain SQS1, stronger effect = lower value) was 0.984. For the same compound, the normalized growth (S. cerevisiae deletion strains, locus YOR083W, strain WHI5 (second series), stronger effect = lower value) was 1.02.
